# Screening results from PubChem.
# Compounds with a hit are over-represented: about 0.82% of the library has one in this group of screens.
# RTF Ca sens act: cardiac RTF calcium sensitization; P19429+P45379; IANBD-labeled TnC RTF fluorescence at EC20 calcium; 0% EC20 calcium, 100% full calcium; activation, % at 7.2 µM; actives 0.24% (n = 340,000); AID 493008;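 active = activation above the mean over all tested compounds plus 3 SD, cut at about 30% in these data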;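 also: rise in fluorescence read as greater calcium sensitivity of cardiac thin filaments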
# C-LANA FP: inhibitors of KSHV LANA C-terminal domain DNA binding; inhibition, % at 9 µM; AID 504423; actives 0.078% (n = 340,000); MBP-C-LANA/FAM-LBS DNA binding, fluorescence polarization;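 active = highest replicate inhibition at or above 60% at 9 µM, even if other replicates fall short; inactive = all replicates below 60% inhibition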;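 also: 0% = neutral control wells and 100% = 4 µM acridine orange control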
# E coli Lon inh: inhibitors of E. coli Lon protease | purified E. coli Lon protease, fluorescence polarization | inhibition, % at 7.94 µM | actives 0.42% (n = 360,000) | AID 602123; in the data active = inhibition above about 13%, passing the limit was not always enough;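 also: 0% = enzyme with probe and DMSO and 100% = no enzyme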
# Target sequence (P0A9M0 whole entry, looked up): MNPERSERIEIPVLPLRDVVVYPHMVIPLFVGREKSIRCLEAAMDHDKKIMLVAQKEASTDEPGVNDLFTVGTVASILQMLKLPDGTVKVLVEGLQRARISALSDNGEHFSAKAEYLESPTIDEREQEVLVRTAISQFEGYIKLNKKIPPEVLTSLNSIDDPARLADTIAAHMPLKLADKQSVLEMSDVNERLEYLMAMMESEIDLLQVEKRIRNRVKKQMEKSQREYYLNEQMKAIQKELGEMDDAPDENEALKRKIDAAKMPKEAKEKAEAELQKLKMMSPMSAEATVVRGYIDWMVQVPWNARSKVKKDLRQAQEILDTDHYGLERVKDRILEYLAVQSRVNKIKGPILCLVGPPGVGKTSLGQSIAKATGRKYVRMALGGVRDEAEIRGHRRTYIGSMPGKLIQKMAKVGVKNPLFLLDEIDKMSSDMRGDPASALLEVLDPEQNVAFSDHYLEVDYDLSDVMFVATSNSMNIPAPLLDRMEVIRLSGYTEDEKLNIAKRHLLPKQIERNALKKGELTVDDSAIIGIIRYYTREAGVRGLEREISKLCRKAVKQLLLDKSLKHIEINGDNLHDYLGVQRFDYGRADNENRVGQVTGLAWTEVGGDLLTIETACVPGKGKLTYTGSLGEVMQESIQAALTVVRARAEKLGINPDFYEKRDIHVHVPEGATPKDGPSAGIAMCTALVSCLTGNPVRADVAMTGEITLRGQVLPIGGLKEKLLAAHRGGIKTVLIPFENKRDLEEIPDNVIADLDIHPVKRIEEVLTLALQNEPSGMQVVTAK
# Keap1 Nrf2 FP: disrupts human Keap1 binding to Nrf2 peptide; inhibition, % at 9.4 µM; Keap1 Kelch-Nrf2 peptide fluorescence polarization, 1536-well; actives 0.15% (n = 340,000); Q14145; in the data active = inhibition above about 12%;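 also: human Keap1 Kelch domain with fluorescein labeled Nrf2 9mer peptide probe; 0% = neutral control wells and 100% = peptide positive control; higher means more block of Keap1 binding to Nrf2 peptide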
# RTF Ca sens inh: cardiac RTF calcium desensitization. actives 0.12% (n = 340,000). P19429+P45379. IANBD-labeled cardiac RTF, Ca2+ fluorescence. inhibition, % at 7.15 µM;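 active = inhibition above the mean inhibition of all tested compounds plus 3 SD, cut at about 17% in these data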;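 also: assay run at fixed EC70 calcium of 1.6 mM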
# RTF inh confirm: confirmation of inhibitors of cardiac thin filament calcium sensitivity | shares compounds with RTF Ca sens inh | reconstituted cardiac thin filaments, calcium sensitivity fluorescence | AID 504635 | actives 8% (n = 360) | inhibition, % at 7.15 µM; in the data active = inhibition above about 18%
# Numbers without * were called inactive; nt = no result given; ! = not confirmed by another sample.
SMILES,RTF Ca sens act,C-LANA FP,E coli Lon inh,Keap1 Nrf2 FP,RTF Ca sens inh,RTF inh confirm
COc1ccc(CC(=O)NCCc2ccc(Cl)cc2Cl)cc1,1,0,-3,-3,22*,-1
COc1cc(OC)c(OC)cc1/C=C/c1cc(C(=O)O)c2ccccc2n1,-2,0,-8,-1,-2,nt
COc1cc(-c2c(C(C)=O)c(C)nc3c2C(=O)c2ccccc2-3)cc(OC)c1OC,-6,-1,-3,7,1,nt
CC(C)(C)c1ccccc1NC(=O)Nc1nc(C(N)Cc2ccc(F)cc2)cs1 (stereo unspecified),nt,nt,9,nt,nt,nt
COc1ccc(N2C(=O)CSC2c2ccccc2[N+](=O)[O-])cc1 (stereo unspecified),0,2,3,-1,19*,1
CC1(C)CC(=O)C2=C(C1)OC1=C(C(=O)CC(C)(C)C1)C2c1ccc(O)c([N+](=O)[O-])c1,-5,-1,-9,2,-24,nt
CC(C)(C)n1nnnc1C(c1cccc(C#N)c1)N1CCN2CCCC2C1 (stereo unspecified),4,1,-5,3,1,nt
Cc1cnc(NC2=NCCC2)s1,-9,1,2,-2,45*,-3
COC(=O)[C@@]1(Cc2ccc(F)cc2)[C@H]2c3cc(C(=O)N(C)C)n(CCc4c[nH]c5ccc(O)cc45)c3C[C@H]2CN1C(=O)c1ccccc1,nt,nt,-4,nt,nt,nt
COC(=O)[C@]12CCCCC=C1N(Cc1ccccc1)C(=O)[C@H](CC(=O)NCCCCc1ccccc1)C2,nt,nt,-4,nt,nt,nt
CC(=O)Nc1ccc(NC(=O)C(C)OC(=O)/C(C#N)=C/c2ccc(N(C)C)cc2)cc1 (stereo unspecified),80*,6,-112,-2,-118,nt
Oc1c(Br)cc(Br)cc1/C=N/n1c(-c2ccccc2)n[nH]c1=S,-4,-7,-10,-4,-1,nt
NS(=O)(=O)c1ccc(N2N=C(c3ccccc3)CC2c2ccccc2Br)cc1 (stereo unspecified),-3,3,0,2,-2,nt
CC1(C)CC2(C)OC2C2(C1)N=NC(=Nc1ccccc1)O2 (stereo unspecified),nt,nt,-3,nt,nt,nt
COc1cccc(/C=C(\C#N)c2nc3ccccc3[nH]2)c1OCC(=O)O,-2,0,-44,-3,-7,nt
Cc1ccc(-n2c(SCC(=O)O)nc3sc4c(c3c2=O)CCCC4)cc1,-1,-2,3,-3,17*,-4
CCOc1c2ccc(C(=O)NCc3cc(C(F)(F)F)cc(C(F)(F)F)c3)cc2nn1CCOC,-2,0,3,1,15,nt
CC(C)(C)n1nnnc1C(c1ccccc1)N1CCN(C(=O)c2ccco2)CC1 (stereo unspecified),nt,nt,-1,nt,nt,nt
CC(=O)C1=C(C)NC(SCC(=O)c2ccc(F)cc2)=C(C#N)C1CC(C)C (stereo unspecified),4,1,8,-1,19*,-1
CC(=O)C1=C(C)NC(SCC(=O)c2ccc(Cl)cc2)=C(C#N)C1CC(C)C (stereo unspecified),0,-2,-3,-2,-1,nt
C(=Cc1c[nH]c2ccccc12)c1nccc2ccccc12,23,5,11,-4,-20,nt
Cc1ccc(C)n1Cc1ccc(C(=O)O)cc1,-35,114*,-3,-4,71*,22*
CCN(CC(=O)Nc1c(F)cccc1F)C(=O)/C=C/c1ccc2ccccc2n1,-11,2,-23,3,20*,2
COc1cc(/C=C2\SC(=S)N(C(C(=O)O)c3ccccc3)C2=O)cc(OC)c1OC (stereo unspecified),11,-1,-3,0,28*,-4
CCN(CC)S(=O)(=O)c1ccc(N2CCOCC2)c(NC(=O)c2ccccc2)c1,3,1,3,-1,-1,nt
SMILES,RTF Ca sens act,C-LANA FP,E coli Lon inh,Keap1 Nrf2 FP,RTF Ca sens inh,RTF inh confirm
O=C(NC1CCCC1)c1ccc2nc(-c3ccco3)c(-c3ccco3)nc2c1,-20,3,7,1,18*,-7
CCCCOCCCNC(=O)C[C@@H]1C[C@@]2(C(=O)OC)CCCCC=C2N(Cc2ccco2)C1=O,nt,nt,-4,nt,nt,nt
Cn1ncc(N=Cc2c(O)ccc3ccccc23)c1C(=O)Nc1cccc(Cl)c1,43*,7,-3,8,-8,nt
O=C(Nc1cc(S(=O)(=O)N2CCOCC2)ccc1N1CCCC1)C1CC1,-4,1,-2,-1,19*,-3
c1coc(CNC2CCCCCCC2)c1,2,-1,-7,-2,18*,-5
CN(Cc1ccccc1)Cc1cc(=O)oc2ccc3ccccc3c12,nt,nt,-16,nt,nt,nt
C[C@H](O)CC(=O)O,-8,0,-17,-3,19*!,-3
CCCOc1ccccc1C1NC(=O)NC(C)=C1C(=O)OCCOC (stereo unspecified),7,0,5,-3,19*,-1
CCC(C)C(NC(=O)C1CCC(C)CC1)C(=O)NC(CCSC)C(=O)OC (stereo unspecified),1,2,-4,2,18*,-6
OCCCCNCc1ccc(OCc2ccc(Cl)cc2)cc1,-16,-1,3,0,17*,-1
CCCCn1nnnc1C(c1ccccc1)N1CCN(c2cccc(C)c2C)CC1 (stereo unspecified),nt,nt,3,nt,nt,nt
CN1CCN(S(=O)(=O)c2cccc(C(=O)N(C)CC(=O)Nc3ccc(Cl)c(Cl)c3)c2)CC1,-2,0,-7,-6,0,nt
COc1cc(NC(=O)CSc2nc3ccccc3cc2C)c(C(=O)O)cc1OC,4,1,-19,-4,1,nt
COCCNC(=O)C(OC(=O)c1ccco1)c1ccc(OC)cc1 (stereo unspecified),1,1,-12,-5,-7,nt
COc1cc(/C=C/C(=O)OCC(=O)NC(=O)NC23CC4CC(CC(C4)C2)C3)ccc1OCC#N,5,-1,9,-3,18*,-2
N=C1/C(=C\c2coc3ccccc3c2=O)C(=O)N=C2SC=CN12,81*,14,-152,-18,-125,nt
CSC1=NSC2=NC(=O)/C(=C\c3coc4ccccc4c3=O)C(=N)N12,193*,12,-360,-75,-143,nt
CC(C)(C)n1nnnc1C(c1cccc(C#N)c1)N1CCCCCC1 (stereo unspecified),-4,-1,-7,-3,23*,-1
COc1ccccc1C(=O)NC(=O)COC(=O)CCOc1ccccc1C,-14,0,-4,0,28*,-1
COc1ccc(S(=O)(=O)N2CCC(C(=O)N[C@@H](C)C(=O)NCc3cccnc3)CC2)cc1,nt,nt,3,nt,nt,nt
O=C(CSc1nnc(CNC(=O)c2ccc(F)cc2)o1)NCC1CCCO1 (stereo unspecified),-5,-1,4,1,27*,0
CCOc1ccccc1-c1nc(-c2ccc(NC(=O)Cc3ccccc3OC)cc2)no1,1,-1,-1,1,18*,-4
COc1ccc(-c2ccc(CN3C(C)C(=O)N(Cc4cn(CCC5OCCO5)nn4)CCS3(=O)=O)cc2)cc1 (stereo unspecified),nt,nt,2,nt,nt,nt
OC(Cc1ccccc1)c1ncc(-c2ccc3ccccc3c2)[nH]1 (stereo unspecified),nt,nt,7,nt,nt,nt
